The record followed here is PubChem BioAssay.

Results filed as inconclusive are left out. The source made the active and inactive calls. Cut-off read from the data, not from the text of the source, unless noted: active = response above about 15%; inactive = the rest.

Test [1] in a line: yeast TOR pathway RPL19A-GFP modulators, primary screen, cell-based, S. cerevisiae, multiplex flow cytometry (AID 1862; in the data active = percent of DMSO control GFP below about 86%;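 note: lower values mimic rapamycin by blocking the RPL19A rise seen in DMSO cells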). The note with it: S. cerevisiae RPL19A-GFP strain, flow cytometry fluorescence, 3 h; at 10 µM; stronger effect = lower value. In general terms: A flow cytometer gives signals particle by particle.
Test [2] is described as follows: modulators of MEP2-GFP levels in yeast, primary screen, S. cerevisiae, multiplex flow cytometry (AID 1867;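 active = GFP response, as percent of the DMSO control, above the screen-wide mean plus 3 SD, about 139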;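 note: median GFP channel fluorescence of barcode-gated MEP2-GFP cells measured by flow cytometry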). As to conditions: S. cerevisiae MEP2-GFP strain, 3 h, at 10 µM, stronger effect = higher value, 100% means same as DMSO wells.
Test [3] can be described thus: modulators of CIT2-GFP expression in yeast, primary screen, S. cerevisiae, GFP fusion, multiplex flow cytometry (AID 1870;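 active = percent response above a set limit, the screen-wide mean plus 3 SD, cut at about 130% in these data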;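 note: barcoded CIT2-GFP strain pooled with four other GFP strains with rapamycin as positive control; median GFP fluorescence per well over plate mean of DMSO wells so 100% = DMSO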). As to conditions: 3 h, at 10 µM, stronger effect = higher value.
Test [4] can be described thus: modulators of LAP4-GFP expression in yeast, primary screen, S. cerevisiae, multiplex flow cytometry (AID 1873;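 active = GFP signal, as percent of the solvent control, above the screen mean plus 3 SD, about 149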). As to conditions: 3 h, at 10 µM, stronger effect = higher value.
Test [5] can be described thus: modulators of AGP1-GFP expression in yeast TOR pathway, primary screen, cell-based, multiplex flow cytometry, S. cerevisiae (AID 1887;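 active = GFP signal above the screen-wide mean plus 3 SD, that is over about 124.5% of the solvent control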;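 note: AGP1-GFP fusion strain of S. cerevisiae within a five-strain barcoded multiplex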). The note with it: 3 h, at 10 µM, stronger effect = higher value.
Test [6] is described as follows: inhibitors of CD8+ T cell-vesicle binding, pilot screen, LFA-1/ICAM-1 modulator project, MLPCN validation set, flow cytometry (AID 2523;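 active = response below a set limit, under 55% cells CD8-positive and vesicle-bound, and CD8 cells' 90th-percentile brightness under 279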;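 for vesicle binding response: mean PE anti-B7-1 fluorescence of CD8+ cells relative to row control; 100% = QL9-loaded vesicles with DMSO vehicle in the same plate row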). The note with it: 2C mouse CD8+ T cells, at 7 µM, stronger effect = lower value; double positive events: measured here: CD8+/vesicle+ event percentage.
The target of test [7] is Integrin beta-1 (Homo sapiens) + Integrin alpha-4 (Homo sapiens) (UniProt P13612+P05556). The test is described as follows: inhibition of HUTS-21 binding to VLA-4, pilot screen, VLA-4 allosteric modulator project, U937 cells, HUTS-21 mAb, flow cytometry, validation set (AID 2674;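 active = inhibition above 50%, about 3 SD of the validation set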;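 note: antibody binding induced by the VLA-4 ligand LDV present at three times its Kd; 0% = LDV ligand with antibody and no compound and 100% = antibody without LDV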). As to conditions: HUTS-21 LIBS mAb binding, at 6.7 µM, stronger effect = higher value, binding induced by LDV ligand.
Integrin beta-1 (Homo sapiens) + Integrin alpha-4 (Homo sapiens), sequence (P05556 whole entry, looked up): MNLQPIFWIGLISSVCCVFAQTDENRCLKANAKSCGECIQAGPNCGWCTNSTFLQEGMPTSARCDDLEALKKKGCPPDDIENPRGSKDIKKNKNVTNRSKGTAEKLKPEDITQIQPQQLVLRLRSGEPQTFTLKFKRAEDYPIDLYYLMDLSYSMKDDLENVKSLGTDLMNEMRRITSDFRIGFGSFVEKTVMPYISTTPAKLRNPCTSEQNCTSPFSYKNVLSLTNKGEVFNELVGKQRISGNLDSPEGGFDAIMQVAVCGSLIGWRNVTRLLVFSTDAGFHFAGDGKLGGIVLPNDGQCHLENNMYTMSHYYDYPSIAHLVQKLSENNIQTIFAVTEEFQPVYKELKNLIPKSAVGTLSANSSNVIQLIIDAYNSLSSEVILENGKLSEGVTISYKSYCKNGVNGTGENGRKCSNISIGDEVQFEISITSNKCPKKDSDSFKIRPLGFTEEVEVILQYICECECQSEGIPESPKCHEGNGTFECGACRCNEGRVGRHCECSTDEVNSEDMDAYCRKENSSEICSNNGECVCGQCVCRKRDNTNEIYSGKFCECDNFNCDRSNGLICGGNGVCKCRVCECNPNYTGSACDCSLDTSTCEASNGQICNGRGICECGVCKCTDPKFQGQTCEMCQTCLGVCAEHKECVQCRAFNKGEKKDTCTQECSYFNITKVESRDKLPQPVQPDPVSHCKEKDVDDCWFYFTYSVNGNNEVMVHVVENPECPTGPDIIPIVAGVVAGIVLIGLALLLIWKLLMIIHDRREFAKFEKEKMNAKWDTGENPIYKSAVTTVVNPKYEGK
Integrin beta-1 (Homo sapiens) + Integrin alpha-4 (Homo sapiens), sequence (P13612 whole entry, looked up): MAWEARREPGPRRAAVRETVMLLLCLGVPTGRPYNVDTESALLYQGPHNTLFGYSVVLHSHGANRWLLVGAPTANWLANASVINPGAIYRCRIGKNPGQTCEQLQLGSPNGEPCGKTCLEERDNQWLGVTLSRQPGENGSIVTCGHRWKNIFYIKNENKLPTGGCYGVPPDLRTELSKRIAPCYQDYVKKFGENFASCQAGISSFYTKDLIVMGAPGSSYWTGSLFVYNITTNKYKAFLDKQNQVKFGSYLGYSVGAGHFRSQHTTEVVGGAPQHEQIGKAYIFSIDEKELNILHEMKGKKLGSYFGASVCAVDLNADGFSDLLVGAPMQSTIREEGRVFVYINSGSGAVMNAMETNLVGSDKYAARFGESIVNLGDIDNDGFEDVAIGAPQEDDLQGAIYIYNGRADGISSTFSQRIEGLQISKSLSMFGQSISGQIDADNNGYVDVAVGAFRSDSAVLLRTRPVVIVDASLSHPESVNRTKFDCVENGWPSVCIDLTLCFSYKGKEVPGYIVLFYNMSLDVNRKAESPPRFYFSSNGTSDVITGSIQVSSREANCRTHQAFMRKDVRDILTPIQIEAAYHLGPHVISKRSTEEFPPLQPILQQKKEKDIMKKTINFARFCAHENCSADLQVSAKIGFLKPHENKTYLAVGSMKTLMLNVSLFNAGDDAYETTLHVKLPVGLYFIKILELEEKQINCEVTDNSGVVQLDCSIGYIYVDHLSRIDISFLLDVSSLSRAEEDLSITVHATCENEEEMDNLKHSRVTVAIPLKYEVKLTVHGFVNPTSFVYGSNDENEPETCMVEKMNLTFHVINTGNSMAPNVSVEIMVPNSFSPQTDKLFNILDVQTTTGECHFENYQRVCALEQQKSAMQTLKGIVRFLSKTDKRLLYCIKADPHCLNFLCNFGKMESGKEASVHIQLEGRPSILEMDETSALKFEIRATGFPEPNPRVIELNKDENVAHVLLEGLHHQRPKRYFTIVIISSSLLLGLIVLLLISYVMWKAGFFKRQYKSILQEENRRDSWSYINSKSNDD

The nature of test [8]: superoxide lowering in aged yeast cells, pilot screen, validation compound set (AID 2706;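 active = superoxide response below 65% of plate, a cut near 3 SD across the whole screen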;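 note: yeast exposed to compound for one week at 30 degrees C before staining; 100% = mean of all compound wells on the same plate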). The note with it: S. cerevisiae aging, superoxide DHE fluorescence; at 10 µM, stronger effect = lower value.
Test [9] deals with Beta-adrenergic receptor kinase 1 (Homo sapiens) (UniProt P25098). In words: GRK2 binders displacing RNA aptamer, biochemical, validation, human GRK2, bead flow cytometry (AID 488806;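 active = aptamer binding inhibition above 30%, about 3 SD of noise from non-fluorescent compounds; inactive = inhibition at or below 30%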). As to conditions: bead-bound GRK2, FAM-aptamer displacement, at 10 µM, stronger effect = higher value.
Beta-adrenergic receptor kinase 1 (Homo sapiens), sequence (P25098 whole entry, looked up): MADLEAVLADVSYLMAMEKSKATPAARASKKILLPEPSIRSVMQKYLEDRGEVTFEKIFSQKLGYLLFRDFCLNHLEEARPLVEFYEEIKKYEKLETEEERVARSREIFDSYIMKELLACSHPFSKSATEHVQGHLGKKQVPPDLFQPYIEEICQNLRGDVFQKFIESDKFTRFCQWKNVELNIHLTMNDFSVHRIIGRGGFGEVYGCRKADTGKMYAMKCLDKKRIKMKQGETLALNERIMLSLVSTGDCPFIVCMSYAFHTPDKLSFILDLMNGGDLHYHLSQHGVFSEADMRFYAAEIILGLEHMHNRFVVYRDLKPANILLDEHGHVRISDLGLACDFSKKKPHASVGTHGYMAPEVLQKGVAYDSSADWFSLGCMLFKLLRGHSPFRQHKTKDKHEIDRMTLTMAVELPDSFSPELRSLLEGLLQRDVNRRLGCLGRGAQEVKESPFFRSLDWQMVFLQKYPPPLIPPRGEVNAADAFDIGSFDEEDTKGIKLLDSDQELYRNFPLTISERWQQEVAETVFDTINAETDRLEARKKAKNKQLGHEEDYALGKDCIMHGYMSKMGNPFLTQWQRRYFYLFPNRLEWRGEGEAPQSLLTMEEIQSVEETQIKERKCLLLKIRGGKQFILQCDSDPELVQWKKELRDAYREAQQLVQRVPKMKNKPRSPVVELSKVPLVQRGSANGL
Test [10] has as its target AP-2 complex subunit beta (Homo sapiens) (UniProt P63010). The test is described as follows: inhibitors of arrestin peptide binding to AP2, pilot screen, biochemical, validation set, GST-AP2 beads, flow cytometry (AID 504541;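 active = inhibition above 54%, about 3 SD of non-fluorescent compounds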;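 note: AP2 carries R879A mutation and is captured from E. coli lysate; bead-bound FITC arrestin peptide fluorescence measuring arrestin peptide binding to AP2; 0% = DMSO wells and 100% = excess unlabeled arrestin peptide control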). The note with it: FITC arrestin peptide, at 10 µM, stronger effect = higher value, AP2 beta2 appendage fragment, R879A mutant.
The nature of test [11]: yeast V-ATPase proton transport modulators, S. cerevisiae, pHLuorin, HTS validation (AID 504600).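 Note: plate controls were DMSO for no effect and reference compound for full effect.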 The note with it: S. cerevisiae pHLuorin cytosolic pH, at 10 µM, stronger effect = higher value.
Test [12] deals with anti-desmoglein-3 scFv antibody binding to human DSG3. In words: inhibitors of anti-DSG3 scFv binding to DSG3, pilot screen, biochemical, validation compound set, bead-based, flow cytometry (AID 588368;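 active = binding below the plate cutoff, the plate median minus 3 SD, with a reading above zero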;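 note: signal is the median channel fluorescence of bead-bound GFP antibody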). The note with it: Protein G beads, DSG3-Fc, scFv-GFP binding, at 10 µM, stronger effect = lower value.
A short description of test [13]: inhibitors of fungal efflux pumps CDR1, CDR2, MDR1, pilot screen, validation compound set, multiplex, phenotypic (AID 588506;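 active = efflux inhibition above 0.42, the validation set average plus 4 SD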;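 note: Nile Red retained in cells so higher fluorescence means more efflux inhibition; 0 = negative control wells and 1 = enniatin B 25 µM full block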). As to conditions: S. cerevisiae pump-expressing triplex, Nile Red efflux flow cytometry; at 10 µM; stronger effect = higher value; the pumps come from Candida albicans.
The target in test [14] is ATP-binding cassette sub-family B member 6 (Homo sapiens) (UniProt Q9NP58). In words: ABCB6 transporter inhibitors, pilot screen, K562-ABCB6 cells, flow cytometry, validation set (AID 588550;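 active = inhibition above the screen-wide mean plus 3 SD, about 51%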;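 note: 0% = DMSO wells and 100% = benzethonium chloride 70 µM positive control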). The note with it: K562-ABCB6 porphyrin accumulation, 1 h, at 10 µM, stronger effect = higher value.
ATP-binding cassette sub-family B member 6 (Homo sapiens), sequence (Q9NP58 whole entry, looked up): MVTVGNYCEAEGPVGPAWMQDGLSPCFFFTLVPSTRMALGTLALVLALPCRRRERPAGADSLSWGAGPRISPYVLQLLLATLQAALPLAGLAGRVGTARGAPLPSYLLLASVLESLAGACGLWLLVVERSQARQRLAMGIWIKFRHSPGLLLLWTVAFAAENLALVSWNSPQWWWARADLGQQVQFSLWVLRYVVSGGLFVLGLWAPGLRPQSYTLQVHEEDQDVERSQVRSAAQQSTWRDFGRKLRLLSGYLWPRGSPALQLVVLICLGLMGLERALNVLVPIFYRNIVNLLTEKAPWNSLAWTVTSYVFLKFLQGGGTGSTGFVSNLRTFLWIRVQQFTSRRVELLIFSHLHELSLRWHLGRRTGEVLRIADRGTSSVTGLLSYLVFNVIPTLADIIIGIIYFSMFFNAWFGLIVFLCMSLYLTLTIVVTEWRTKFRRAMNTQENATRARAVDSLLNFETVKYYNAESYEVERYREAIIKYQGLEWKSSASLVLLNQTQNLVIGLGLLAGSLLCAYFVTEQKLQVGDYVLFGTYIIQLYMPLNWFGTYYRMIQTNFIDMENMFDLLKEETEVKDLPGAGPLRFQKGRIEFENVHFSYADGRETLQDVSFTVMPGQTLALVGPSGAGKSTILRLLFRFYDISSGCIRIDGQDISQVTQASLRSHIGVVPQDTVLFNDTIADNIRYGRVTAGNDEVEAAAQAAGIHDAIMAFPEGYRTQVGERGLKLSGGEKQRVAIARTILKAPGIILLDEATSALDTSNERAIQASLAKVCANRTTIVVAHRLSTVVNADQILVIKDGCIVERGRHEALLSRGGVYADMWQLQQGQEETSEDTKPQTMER
Test [15] is described as follows: promoters of myeloid differentiation in arrested cells, primary screen, cell-based, GFP/MAC1 double positive, flow cytometry, validation set (AID 588685;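 active = differentiation response of at least 50%, scaled between solvent and reference control, from cells with both markers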;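 note: compound exposure lasts four days before antibody staining and flow analysis; 0% = DMSO wells and 100% = 5 µM fulvestrant positive control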). As to conditions: ER-HoxA9 marrow cells, stronger effect = higher value, normalized: vehicle 0, fulvestrant 100.
Test [16] addresses Beta-2 adrenergic receptor (Homo sapiens) (UniProt P07550). In words: beta2AR agonists driving receptor internalization, pilot screen, cell-based, FAP fluorogen, flow cytometry, validation set (AID 504459;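 active = percent response above 42, roughly 3 SD of non-fluorescent test compounds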;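 note: agonist-driven loss of surface beta2AR via internalization measured by FAP dye flow cytometry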). The note with it: Am2.2-beta2AR cells, FAP surface receptor flow cytometry; at 10 µM; stronger effect = higher value.

For orientation: inhibition means the relative decrease from the control value, in per cent.

AP-2 complex subunit beta (Homo sapiens), sequence (P63010 whole entry, looked up, the tested form may be a part, one chain of several): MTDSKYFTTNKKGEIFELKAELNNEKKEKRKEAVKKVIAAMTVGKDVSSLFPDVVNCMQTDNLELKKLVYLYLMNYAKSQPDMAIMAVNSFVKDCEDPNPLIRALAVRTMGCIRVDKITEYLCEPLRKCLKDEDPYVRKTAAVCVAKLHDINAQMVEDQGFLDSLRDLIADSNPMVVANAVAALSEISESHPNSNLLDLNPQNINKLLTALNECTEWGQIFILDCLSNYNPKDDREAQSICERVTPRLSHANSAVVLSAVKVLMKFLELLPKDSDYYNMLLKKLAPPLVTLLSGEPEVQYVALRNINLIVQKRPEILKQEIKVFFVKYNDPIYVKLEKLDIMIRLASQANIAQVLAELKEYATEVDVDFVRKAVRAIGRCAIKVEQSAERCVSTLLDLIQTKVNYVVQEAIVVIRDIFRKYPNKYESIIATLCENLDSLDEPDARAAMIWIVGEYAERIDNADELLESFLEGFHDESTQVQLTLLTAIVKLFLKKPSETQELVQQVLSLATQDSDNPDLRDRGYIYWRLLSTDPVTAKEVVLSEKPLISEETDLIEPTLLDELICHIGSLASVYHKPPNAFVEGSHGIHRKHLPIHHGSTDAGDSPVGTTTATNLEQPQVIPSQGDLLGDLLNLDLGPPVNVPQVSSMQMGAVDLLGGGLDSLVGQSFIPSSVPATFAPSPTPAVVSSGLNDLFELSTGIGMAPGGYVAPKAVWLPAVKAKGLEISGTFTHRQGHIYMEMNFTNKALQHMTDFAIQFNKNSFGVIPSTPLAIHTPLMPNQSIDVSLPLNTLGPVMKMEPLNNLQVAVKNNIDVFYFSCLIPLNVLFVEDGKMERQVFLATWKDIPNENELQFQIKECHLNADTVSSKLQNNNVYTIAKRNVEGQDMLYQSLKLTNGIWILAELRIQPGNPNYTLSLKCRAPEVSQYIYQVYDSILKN
Beta-2 adrenergic receptor (Homo sapiens), sequence (P07550 whole entry, looked up): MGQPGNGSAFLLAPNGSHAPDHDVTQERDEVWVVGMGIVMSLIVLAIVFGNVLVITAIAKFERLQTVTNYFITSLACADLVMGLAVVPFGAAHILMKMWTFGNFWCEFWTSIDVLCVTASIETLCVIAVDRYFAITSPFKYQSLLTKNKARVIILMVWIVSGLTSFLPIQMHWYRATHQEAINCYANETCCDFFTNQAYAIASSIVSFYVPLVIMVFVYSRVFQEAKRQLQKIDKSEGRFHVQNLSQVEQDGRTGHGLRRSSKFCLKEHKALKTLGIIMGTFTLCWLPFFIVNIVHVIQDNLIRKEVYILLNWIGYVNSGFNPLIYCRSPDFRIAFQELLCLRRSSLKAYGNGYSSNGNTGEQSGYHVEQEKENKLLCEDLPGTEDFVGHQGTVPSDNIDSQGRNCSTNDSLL

As for `O=C(NNC(=O)c1cccs1)c1ccco1`, the percent of DMSO control GFP in test [1] was 104% (inactive). In addition, the GFP response vs DMSO in [2] was 104% (inactive); in test [4], 111% (inactive). In [3], the percent response of DMSO control was 111% (inactive). Besides, the GFP response, % of DMSO in test [5] was 111% (inactive). In test [6], the double positive events came to 56.8%. In test [6], the vesicle binding response was 159% (inactive). For the same compound, the inhibition is -3.04% (inactive) in [7], -10.8% (inactive) in [10] and 16% (inactive) in [14]. Besides, the superoxide response (% of plate) in [8] was 95.2% (inactive). For the same compound, the aptamer binding inhibition in [9] is 1% (inactive). For the same compound, the response in test [11] was 8.92% (inactive). The binding (% of control) in test [12] is 102% (inactive). In addition, in [13], the efflux inhibition (fraction of control) was -0.05 (inactive). The differentiation response in test [15] was 1.41% (inactive).
Turning to `COc1ccc(CC(=O)c2c(O)cc(O)cc2O)cc1OC`, the percent of DMSO control GFP in test [1] was 103% (inactive). For the same compound, the GFP response vs DMSO in test [2] is 110% (inactive); in test [4], 101% (inactive). Further, the percent response of DMSO control in test [3] is 98.8% (inactive). The GFP response, % of DMSO in test [5] is 97.5% (inactive). The double positive events in [6] came to 58.4%. Besides, in test [6], the vesicle binding response is 171% (inactive). Besides, the inhibition in [7] was 1.62% (inactive); in test [10], 49.5% (inactive); in [14], 3% (inactive). For the same compound, the superoxide response (% of plate) in [8] is 102% (inactive). In [9], the aptamer binding inhibition is 1% (inactive). Further, the response in test [11] is -6.13% (inactive). In addition, the binding (% of control) in test [12] was 100% (inactive). The efflux inhibition (fraction of control) in [13] is 0.18 (inactive). Also, the differentiation response in [15] is 27.2% (inactive).
Turning to `Cn1cc(CN2CCCC(CO)(Cc3cccc(Cl)c3)C2)cn1` (stereo not given), in test [1], the percent of DMSO control GFP is 98% (inactive). The GFP response vs DMSO in [2] is 102% (inactive); in [4] it was 97.2% (inactive). The percent response of DMSO control in test [3] is 98.2% (inactive). Besides, the GFP response, % of DMSO in test [5] was 99.5% (inactive). In test [6], this compound showed a double positive events of 59.5%. In addition, the vesicle binding response in [6] was 57.6% (inactive). Besides, the values for the inhibition in test [7] and in test [14] were 9.71% (inactive) and 2% (inactive), respectively. Moreover, the superoxide response (% of plate) in test [8] is 92.7% (inactive). Also, the aptamer binding inhibition in test [9] is 0% (inactive). For the same compound, the response was 30.5% (inactive) in test [16] and -0.03% (inactive) in test [11]. The binding (% of control) in [12] is 102% (inactive). The efflux inhibition (fraction of control) in test [13] is -0.66 (inactive). Besides, in test [15], the differentiation response is -1.88% (inactive).
On to `Nc1nc2ccc(OC(F)(F)F)cc2s1`, for which the percent of DMSO control GFP in [1] is 100% (inactive). The GFP response vs DMSO is 99.9% (inactive) in [2] and 102% (inactive) in test [4]. The percent response of DMSO control in test [3] was 99.3% (inactive). Besides, the GFP response, % of DMSO in test [5] is 95.1% (inactive). For the same compound, the double positive events in test [6] is 57.4%. Further, the vesicle binding response in test [6] was 21.6% (inactive). Besides, the inhibition in [7] is -0.31% (inactive); in [14], 3% (inactive). Further, the superoxide response (% of plate) in test [8] was 94.9% (inactive). Also, the aptamer binding inhibition in test [9] is 4% (inactive). In addition, the response was 9.24% (inactive) in test [16] and 1.08% (inactive) in [11]. Also, in test [12], the binding (% of control) was 97.2% (inactive). Further, the efflux inhibition (fraction of control) in test [13] is -0.41 (inactive). Further, the differentiation response in [15] is 2.69% (inactive).
As to `COCCn1c(/C=C/c2ccccc2)nc2ccccc21`, the percent of DMSO control GFP in test [1] was 96.8% (inactive). Further, the GFP response vs DMSO is 101% (inactive) in test [2] and 93.3% (inactive) in test [4]. Also, in [3], the percent response of DMSO control was 93% (inactive). Besides, the GFP response, % of DMSO in test [5] is 87.9% (inactive). The same compound returned a double positive events in test [6] of 59.7%. The vesicle binding response in [6] was 149% (inactive). Moreover, the values for the inhibition in test [7], in test [10] and in [14] were 1.62% (inactive), 10.5% (inactive) and 6% (inactive), respectively. For the same compound, the superoxide response (% of plate) in test [8] was 92.6% (inactive). In [9], the aptamer binding inhibition is 2% (inactive). The response in test [11] is 0.08% (inactive). The binding (% of control) in test [12] is 105% (inactive). In addition, the efflux inhibition (fraction of control) in test [13] was 0.22 (inactive). Further, the differentiation response in [15] was -5.05% (inactive).
